In PubChem BioAssay:
Active and inactive are the calls of the source.

Columns and labels:
[1] = binders of probe aFSTL3 on microarray, primary screen, stem cell growth factor project, biochemical, small-molecule microarray, fluorescence 635/667 (AID 1064); conditions: higher = more signal;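 note: measures binding of the biotinylated anti-FSTL3 antibody to printed compounds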
[2] = binders from COS7 lysate, DM2A8 probe, primary screen, torsin A project, cell lysate, small-molecule microarray, fluorescence 635/667 (AID 1065); conditions: higher = more signal, COS7 lysate expressing mutant human TOR1A
[3] = binders of probe aFGF2 on microarray, primary screen, stem cell growth factor project, biochemical, small-molecule microarray, fluorescence 635/667 (AID 1067); conditions: higher = more signal;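 note: measures binding of biotinylated aFGF2 protein to printed compounds on slides; z-score merges feature fluorescence and signal-to-noise across triplicate slides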
[4] = binders of probe aFGF10 on microarray, primary screen, stem cell growth factor project, biochemical, small-molecule microarray, fluorescence 635/667 (AID 1071); conditions: higher = more signal;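 note: score merges 667 nm spot intensity and signal to noise from triplicate slides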
[5] = target: Neurogenic locus notch homolog protein 2 (Homo sapiens) (UniProt Q04721); experiment: Notch2 binders on small-molecule microarrays, primary screen, biochemical, small-molecule microarray, 635 nm fluorescence, stem cell growth factors (AID 1073); conditions: Notch2 binding, higher = more signal
Neurogenic locus notch homolog protein 2 (Homo sapiens), sequence (Q04721 whole entry, looked up, canonical isoform): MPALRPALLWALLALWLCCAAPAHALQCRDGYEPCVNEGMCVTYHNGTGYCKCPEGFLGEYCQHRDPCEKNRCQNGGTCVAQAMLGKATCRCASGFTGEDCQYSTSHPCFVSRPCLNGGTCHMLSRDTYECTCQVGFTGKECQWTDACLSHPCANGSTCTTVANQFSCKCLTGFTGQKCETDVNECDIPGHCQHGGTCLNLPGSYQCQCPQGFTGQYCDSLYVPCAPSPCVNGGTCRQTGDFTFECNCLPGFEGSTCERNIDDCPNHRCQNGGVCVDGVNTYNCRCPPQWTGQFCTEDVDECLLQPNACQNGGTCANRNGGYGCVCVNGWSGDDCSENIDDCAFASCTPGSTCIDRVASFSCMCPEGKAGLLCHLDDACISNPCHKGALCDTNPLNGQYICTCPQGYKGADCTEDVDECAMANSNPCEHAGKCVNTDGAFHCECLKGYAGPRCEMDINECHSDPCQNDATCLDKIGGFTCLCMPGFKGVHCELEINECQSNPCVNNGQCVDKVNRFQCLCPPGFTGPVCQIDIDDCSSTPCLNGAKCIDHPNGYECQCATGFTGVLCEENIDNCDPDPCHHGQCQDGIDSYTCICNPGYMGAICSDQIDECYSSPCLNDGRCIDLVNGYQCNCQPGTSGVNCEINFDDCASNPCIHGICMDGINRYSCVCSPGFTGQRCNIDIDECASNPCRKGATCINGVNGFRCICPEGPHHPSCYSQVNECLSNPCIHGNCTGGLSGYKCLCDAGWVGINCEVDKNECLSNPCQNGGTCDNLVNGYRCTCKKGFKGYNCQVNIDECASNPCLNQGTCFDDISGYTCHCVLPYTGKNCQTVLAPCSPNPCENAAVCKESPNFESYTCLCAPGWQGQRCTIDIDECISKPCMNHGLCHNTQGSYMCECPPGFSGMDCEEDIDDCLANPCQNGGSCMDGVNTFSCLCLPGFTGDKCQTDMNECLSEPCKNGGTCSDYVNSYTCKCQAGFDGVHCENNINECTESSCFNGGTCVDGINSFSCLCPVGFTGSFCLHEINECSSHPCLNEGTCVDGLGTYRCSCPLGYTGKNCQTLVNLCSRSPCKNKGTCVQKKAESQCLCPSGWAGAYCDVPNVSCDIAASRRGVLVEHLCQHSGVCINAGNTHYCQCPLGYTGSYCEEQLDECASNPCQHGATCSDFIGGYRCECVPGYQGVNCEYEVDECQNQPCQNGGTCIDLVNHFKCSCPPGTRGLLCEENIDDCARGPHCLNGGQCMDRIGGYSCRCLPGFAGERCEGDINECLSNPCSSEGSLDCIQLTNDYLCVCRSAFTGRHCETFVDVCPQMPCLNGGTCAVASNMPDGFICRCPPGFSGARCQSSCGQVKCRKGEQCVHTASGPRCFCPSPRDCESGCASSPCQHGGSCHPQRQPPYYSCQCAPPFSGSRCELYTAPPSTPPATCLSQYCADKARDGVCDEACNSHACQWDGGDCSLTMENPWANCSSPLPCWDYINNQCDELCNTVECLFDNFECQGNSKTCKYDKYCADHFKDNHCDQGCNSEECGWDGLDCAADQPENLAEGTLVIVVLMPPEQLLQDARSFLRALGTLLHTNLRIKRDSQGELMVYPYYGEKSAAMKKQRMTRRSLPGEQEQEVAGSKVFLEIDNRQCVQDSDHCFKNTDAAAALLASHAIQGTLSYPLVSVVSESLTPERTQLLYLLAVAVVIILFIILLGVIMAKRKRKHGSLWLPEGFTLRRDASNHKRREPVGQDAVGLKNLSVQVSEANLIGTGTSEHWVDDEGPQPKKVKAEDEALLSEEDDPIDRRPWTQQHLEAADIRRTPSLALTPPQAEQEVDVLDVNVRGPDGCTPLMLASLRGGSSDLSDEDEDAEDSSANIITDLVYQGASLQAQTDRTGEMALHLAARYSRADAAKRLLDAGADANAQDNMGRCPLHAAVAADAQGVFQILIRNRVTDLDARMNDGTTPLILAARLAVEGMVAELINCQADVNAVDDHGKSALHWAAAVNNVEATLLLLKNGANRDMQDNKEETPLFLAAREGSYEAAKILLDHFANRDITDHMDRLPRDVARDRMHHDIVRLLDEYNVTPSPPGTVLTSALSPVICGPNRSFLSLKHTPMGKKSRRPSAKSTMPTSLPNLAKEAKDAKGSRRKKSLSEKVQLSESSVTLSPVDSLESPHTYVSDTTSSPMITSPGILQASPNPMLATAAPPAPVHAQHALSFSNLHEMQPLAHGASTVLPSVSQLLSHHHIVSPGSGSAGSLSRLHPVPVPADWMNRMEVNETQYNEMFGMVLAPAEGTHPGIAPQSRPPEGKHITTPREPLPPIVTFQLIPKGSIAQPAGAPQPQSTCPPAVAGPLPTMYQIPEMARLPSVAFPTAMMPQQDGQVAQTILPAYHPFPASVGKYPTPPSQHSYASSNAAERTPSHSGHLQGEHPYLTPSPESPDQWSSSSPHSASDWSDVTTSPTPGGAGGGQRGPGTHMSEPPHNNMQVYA

[6] = target: Pro-neuregulin-1, membrane-bound isoform (Homo sapiens) (UniProt Q02297); experiment: NRG1 binders on small-molecule microarrays, primary screen, psychiatric disease protein project, biochemical, small-molecule microarray, fluorescence 635/667 (AID 1075); conditions: NRG1 binding, 635 nm fluorescence, higher = more signal;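 note: score combines 667 nm spot fluorescence with signal to noise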
[7] = test system: Neuregulin-1 EGF-like domain; experiment: binders of neuregulin-1 EGF-like domain, primary screen, biochemical, small-molecule microarray, 635 nm fluorescence (AID 1081); conditions: small-molecule microarray binding, higher = more signal;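 note: binding of the protein to compounds printed on small-molecule microarray slides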
[8] = FRG1 promoter luciferase signal modulators, primary screen, FRG1 inhibition for FSHD, cell-based, C2C12 myotubes, firefly/Renilla luciferase, luminescence (AID 1084); conditions: higher = more signal, called active from +8 up or from −8 down
[9] = binders of probe aFST on microarray, primary screen, stem cell growth factor project, biochemical, small-molecule microarray, fluorescence 635/667 (AID 1086); conditions: higher = more signal;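 note: score merges 667 nm fluorescence with signal-to-noise of each printed compound spot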
[10] = binders of probe aHhip on microarray, primary screen, stem cell growth factor project, biochemical, small-molecule microarray, fluorescence 635/667 (AID 1087); conditions: higher = more signal;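 note: score merges spot fluorescence at 667nm with spot signal to noise ratio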
[11] = test system: PRMT1 (protein arginine N-methyltransferase 1); experiment: PRMT1 binders on small-molecule microarrays, primary screen, biochemical, small-molecule microarray, 635 nm fluorescence (AID 1088); conditions: small-molecule microarray binding, higher = more signal;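 note: binding of Prmt1 protein to compounds spotted on small-molecule microarray slides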
[12] = yeast growth modulation, basal conditions, primary screen, YJM789 clinical isolate, OD600, 24 h (AID 1089);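 note: growth of clinical yeast isolate S. cerevisiae YJM 789 seeded 1000 cells per well; test concentration not given here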; conditions: S. cerevisiae YJM789 growth, higher = more signal, called active from +8 up or from −8 down
[13] = fission yeast growth modulation, primary screen, strain 972, OD600, 24 h, no modulator (AID 1090);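 note: basal condition with compound alone and no growth modifier present; test concentration not given here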; conditions: S. pombe 972 growth, higher = more signal, called active from +8 up or from −8 down
[14] = S. cerevisiae growth modulation with rapamycin, primary screen, strain BY4716, OD600, 96 h (AID 1091); conditions: higher = more signal, called active from +8 up or from −8 down; note: test concentration not given here
[15] = target: Torsin-1A-interacting protein 2 (Homo sapiens) (UniProt Q8NFQ8); experiment: LULL1 binders on small-molecule microarray, primary screen, cell lysate, human LULL1 lysate, 635/667 nm fluorescence (AID 1092); conditions: hLULL1 lysate binding, 635 nm fluorescence, higher = more signal;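 note: probe is lysate of COS7 cells overexpressing human LULL1; score merges per-feature 667 nm fluorescence with signal-to-noise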
[16] = E. coli growth modulation, two-sided OD650, primary screen, E. coli filamentation project, strain DRC41, 24 h (AID 1093); conditions: OD650, 24 h, higher = more signal, called active from +8 up or from −8 down;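 note: MC1000 strain lacking acrAB efflux and sulA so SOS filamentation is blocked; test concentration not given here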
[17] = small-molecule microarray binders of probe aLefty2, primary screen, biochemical, biotinylated probe, 635/667 nm fluorescence (AID 1094); conditions: higher = more signal;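 note: score merges spot fluorescence near 667 nm with spot signal-to-noise ratio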
[18] = test system: Noggin (protein binding on small-molecule microarray); experiment: Noggin binders on small-molecule microarray, primary screen, biochemical, 635/667 nm fluorescence (AID 1095); conditions: 635 nm fluorescence, higher = more signal;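 note: score merges 667 nm feature fluorescence with signal to noise over triplicate slides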
[19] = target: Neurogenic locus notch homolog protein 3 (Homo sapiens) (UniProt Q9UM47); experiment: NOTCH3 binders on small-molecule microarray, primary screen, biochemical, 635/667 nm fluorescence (AID 1096); conditions: NOTCH3 binding, 635 nm fluorescence, higher = more signal
Neurogenic locus notch homolog protein 3 (Homo sapiens), sequence (Q9UM47 whole entry, looked up): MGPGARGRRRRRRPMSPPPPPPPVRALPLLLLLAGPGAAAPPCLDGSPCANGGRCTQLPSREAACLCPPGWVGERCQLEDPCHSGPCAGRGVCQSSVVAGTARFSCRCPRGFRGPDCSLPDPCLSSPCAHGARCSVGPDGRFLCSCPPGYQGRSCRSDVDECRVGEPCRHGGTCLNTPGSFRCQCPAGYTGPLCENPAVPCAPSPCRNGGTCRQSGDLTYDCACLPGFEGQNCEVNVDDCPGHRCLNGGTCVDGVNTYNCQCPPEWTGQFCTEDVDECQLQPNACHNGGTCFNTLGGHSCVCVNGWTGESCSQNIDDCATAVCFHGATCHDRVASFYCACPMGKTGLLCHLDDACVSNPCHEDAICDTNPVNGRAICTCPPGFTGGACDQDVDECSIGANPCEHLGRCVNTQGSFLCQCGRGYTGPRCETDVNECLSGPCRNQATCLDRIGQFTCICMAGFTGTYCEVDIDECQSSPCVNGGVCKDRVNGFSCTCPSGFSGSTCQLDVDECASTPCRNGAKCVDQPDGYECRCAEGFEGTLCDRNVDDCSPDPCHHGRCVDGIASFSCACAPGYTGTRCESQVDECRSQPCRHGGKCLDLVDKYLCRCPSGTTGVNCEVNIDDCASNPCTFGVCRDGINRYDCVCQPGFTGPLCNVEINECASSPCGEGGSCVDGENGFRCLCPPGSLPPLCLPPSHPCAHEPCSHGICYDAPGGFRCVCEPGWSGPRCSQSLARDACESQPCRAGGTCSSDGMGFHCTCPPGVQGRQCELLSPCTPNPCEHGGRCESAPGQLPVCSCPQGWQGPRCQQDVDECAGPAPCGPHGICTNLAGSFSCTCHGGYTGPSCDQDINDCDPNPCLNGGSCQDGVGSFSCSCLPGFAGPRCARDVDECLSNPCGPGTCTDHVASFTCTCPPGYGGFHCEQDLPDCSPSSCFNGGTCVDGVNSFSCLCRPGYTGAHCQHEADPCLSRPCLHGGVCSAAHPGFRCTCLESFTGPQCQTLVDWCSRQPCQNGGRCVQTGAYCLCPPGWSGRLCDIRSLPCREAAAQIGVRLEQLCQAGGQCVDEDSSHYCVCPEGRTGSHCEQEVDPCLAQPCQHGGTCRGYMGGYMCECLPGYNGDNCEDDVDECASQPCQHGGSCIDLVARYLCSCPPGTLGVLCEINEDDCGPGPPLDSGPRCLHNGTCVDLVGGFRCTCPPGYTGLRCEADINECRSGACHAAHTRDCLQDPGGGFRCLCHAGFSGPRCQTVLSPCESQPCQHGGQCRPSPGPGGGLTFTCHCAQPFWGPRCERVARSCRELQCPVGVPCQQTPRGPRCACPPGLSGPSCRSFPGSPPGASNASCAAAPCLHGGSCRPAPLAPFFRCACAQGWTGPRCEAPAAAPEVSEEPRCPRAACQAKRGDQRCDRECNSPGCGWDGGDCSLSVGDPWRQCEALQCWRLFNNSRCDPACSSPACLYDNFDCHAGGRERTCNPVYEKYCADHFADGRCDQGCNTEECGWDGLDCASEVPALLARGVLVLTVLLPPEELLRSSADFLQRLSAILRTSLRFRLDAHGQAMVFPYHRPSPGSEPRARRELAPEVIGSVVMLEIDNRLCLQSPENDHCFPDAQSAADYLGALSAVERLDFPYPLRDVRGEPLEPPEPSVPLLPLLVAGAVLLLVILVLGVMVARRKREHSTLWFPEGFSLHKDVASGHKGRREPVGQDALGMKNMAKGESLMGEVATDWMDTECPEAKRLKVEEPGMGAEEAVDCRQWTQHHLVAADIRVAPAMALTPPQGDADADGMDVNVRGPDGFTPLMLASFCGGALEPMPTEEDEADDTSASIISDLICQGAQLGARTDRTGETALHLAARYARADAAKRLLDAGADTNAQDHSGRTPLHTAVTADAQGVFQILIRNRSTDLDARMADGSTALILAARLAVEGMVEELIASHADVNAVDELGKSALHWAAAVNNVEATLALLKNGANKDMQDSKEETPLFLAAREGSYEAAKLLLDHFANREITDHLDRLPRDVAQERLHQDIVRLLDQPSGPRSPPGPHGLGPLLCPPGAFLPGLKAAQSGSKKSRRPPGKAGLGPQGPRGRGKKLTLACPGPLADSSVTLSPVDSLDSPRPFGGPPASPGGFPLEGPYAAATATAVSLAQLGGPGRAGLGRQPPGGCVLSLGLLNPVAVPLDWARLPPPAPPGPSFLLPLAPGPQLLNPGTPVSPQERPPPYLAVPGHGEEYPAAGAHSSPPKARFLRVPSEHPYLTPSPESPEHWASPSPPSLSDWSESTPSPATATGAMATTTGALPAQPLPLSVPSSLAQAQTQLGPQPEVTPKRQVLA

[20] = small-molecule microarray binders of probe aEGFR, primary screen, biochemical, biotinylated probe, 635/667 nm fluorescence (AID 1097); conditions: higher = more signal;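 note: probe is a biotinylated anti-EGFR antibody binding compounds printed on slides; score combines fluorescence near 667 nm and signal to noise of each spot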

| Structure (SMILES) | composite z-score [1] | composite z-score [2] | composite z-score [3] | composite z-score [4] | composite z-score [5] | composite z-score [6] | composite z-score [7] | z-score [8] | composite z-score [9] | composite z-score [10] | composite z-score [11] | z-score [12] | z-score [13] | z-score [14] | composite z-score [15] | z-score [16] | composite z-score [17] | composite z-score [18] | composite z-score [19] | composite z-score [20] |
| --- | --- | --- | --- | --- | --- | --- | --- | --- | --- | --- | --- | --- | --- | --- | --- | --- | --- | --- | --- | --- |
| CCCCC(O)C1C=CC2C(=O)N(c3ccccc3)C(=O)C2N1Nc1ccc(C(C)C)cc1 (stereo not given) | -0.158 | -0.534 | 0.0662 | 0.47 | 1.44 | 1.85 | 0.697 | -0.875 (inactive) | 1.13 | -0.217 | 1.37 | 0.603 (inactive) | -0.582 (inactive) | 0.0624 (inactive) | 3.01 | -1.32 (inactive) | -0.122 | 0.49 | 1.03 | -0.067 |
| CCCCO[C@H]1C[C@H]2C(I)=C[C@@H]1C(=O)[C@]21CO1 | -0.329 | 0.823 | -0.0706 | 0.0657 | -0.361 | -0.149 | -0.44 | 1.43 (inactive) | -0.323 | -0.236 | -0.429 | -1.88 (inactive) | -4.81 (inactive) | -1.68 (inactive) | -1.03 | -1.25 (inactive) | -0.126 | 0.359 | 0.0532 | -0.19 |
| C=CCOC(=O)[C@H]1[C@@H]2C(=O)O[C@@H](c3ccccc3)[C@@H](c3ccccc3)N2[C@@H](c2ccc(OCCOC(=O)[C@H]3C[C@H]4C(=O)N[C@@H](CC(C)C)C(=O)N4[C@H]3c3cccc(OCCO)c3)cc2)[C@]12C(=O)Nc1ccc(I)cc12 | -0.475 | 0.178 | -0.0442 | 0.823 | 0.919 | -0.403 | 1.17 | 0.842 (inactive) | 0.157 | 0.0373 | 1.48 | 0.219 (inactive) | 0.46 (inactive) | 2.8 (inactive) | 2.76 | -0.266 (inactive) | -0.0416 | 0.972 | 0.97 | 0.0436 |
| C=CCC(OC(C)=O)[C@@H]1[C@@H](N(Cc2cc3ccccc3o2)C(=O)c2ccc(C)cc2)c2cc(OCCCO)ccc2N1C(=O)Cc1ccc(OC)cc1 (stereo not given in full) | -0.18 | 0.0811 | -0.0878 | -0.0177 | 0.0335 | -0.433 | -0.0742 | 0.443 (inactive) | 0.277 | -0.0645 | 0.23 | 0.0303 (inactive) | -0.841 (inactive) | -0.131 (inactive) | 0.692 | 1.21 (inactive) | 0.0761 | -0.0512 | 0.233 | -0.15 |
